# Data from PMC5540273 (PLoS ONE, 2017).
# What was measured:
# Details in all cases: concentration: 1 μM, replicates: in singlicate; n = 1
# [1] = tested on: CHEK2
# [2] = tested on: CIT
# [3] = tested on: CLK1
# [4] = tested on: CLK2
# [5] = tested on: CLK3
# [6] = tested on: CLK4
# [7] = tested on: CSF1R-autoinhibited
# [8] = tested on: CSF1R
# [9] = tested on: CSK
# [10] = tested on: CSNK1A1L
# [11] = tested on: CSNK1A1
# [12] = tested on: CSNK1D
# [13] = tested on: CSNK1E
# [14] = tested on: CSNK1G1
# [15] = tested on: CSNK1G2
# [16] = tested on: CSNK1G3
# [17] = tested on: CSNK2A1
# [18] = tested on: CSNK2A2
# [19] = tested on: T1, CTK
# T1 construct: gene MATK
# [20] = tested on: DAPK1
# 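Further: KINOMEscan kinase panel screen.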
SMILES,%Inh [1],%Inh [2],%Inh [3],%Inh [4],%Inh [5],%Inh [6],%Inh [7],%Inh [8],%Inh [9],%Inh [10],%Inh [11],%Inh [12],%Inh [13],%Inh [14],%Inh [15],%Inh [16],%Inh [17],%Inh [18],%Inh [19],%Inh [20]
CC(C)(C)c1ccc(C(=O)Nc2cn3cc(-c4cccnc4)ccc3n2)cc1,6%,28%,84%,41%,32%,74%,10%,30%,13%,15%,41%,78%,92.4%,10%,24%,21%,22%,17%,12%,40%
Cn1ccc2ncnc(Oc3cccc(C(=O)Nc4ccccc4)c3)c21,0%,8%,9%,0%,0%,18%,9%,6%,14%,2%,0%,0%,1%,0%,0%,2%,25%,11%,17%,20%
Fc1cc(Cl)ccc1Nc1ccnc2cc(I)ccc12 [GW551191],0%,37%,27%,0%,5%,5%,0%,0%,0%,0%,0%,5%,35%,4%,0%,20%,0%,0%,0%,19%
COc1ccc2nc(-c3cccc(C)n3)nc(Nc3ccncc3)c2c1 [GSK204919],0%,73%,18%,0%,2%,26%,0%,3%,0%,5%,31%,49%,64%,0%,0%,7%,4%,0%,0%,0%
O=C(Nc1ccccc1)Nc1cccc(Oc2ccc3nccn3n2)c1,1%,100%,6%,0%,0%,0%,0%,99.6%,0%,59%,0%,0%,0%,0%,0%,2%,0%,0%,0%,10%
